# RECQ1 inh – inhibitors of human RECQ1 DNA helicase; P46063; RECQ1 DNA unwinding, red fluorescence kinetic read; Potency, µM (doses to about 57.3 µM), most hits filed as inhibitors; hit rate 0.54% among 240,000; note: nearly all actives have a fitted effect of over 30% in size
# Target sequence (P46063 whole entry, looked up): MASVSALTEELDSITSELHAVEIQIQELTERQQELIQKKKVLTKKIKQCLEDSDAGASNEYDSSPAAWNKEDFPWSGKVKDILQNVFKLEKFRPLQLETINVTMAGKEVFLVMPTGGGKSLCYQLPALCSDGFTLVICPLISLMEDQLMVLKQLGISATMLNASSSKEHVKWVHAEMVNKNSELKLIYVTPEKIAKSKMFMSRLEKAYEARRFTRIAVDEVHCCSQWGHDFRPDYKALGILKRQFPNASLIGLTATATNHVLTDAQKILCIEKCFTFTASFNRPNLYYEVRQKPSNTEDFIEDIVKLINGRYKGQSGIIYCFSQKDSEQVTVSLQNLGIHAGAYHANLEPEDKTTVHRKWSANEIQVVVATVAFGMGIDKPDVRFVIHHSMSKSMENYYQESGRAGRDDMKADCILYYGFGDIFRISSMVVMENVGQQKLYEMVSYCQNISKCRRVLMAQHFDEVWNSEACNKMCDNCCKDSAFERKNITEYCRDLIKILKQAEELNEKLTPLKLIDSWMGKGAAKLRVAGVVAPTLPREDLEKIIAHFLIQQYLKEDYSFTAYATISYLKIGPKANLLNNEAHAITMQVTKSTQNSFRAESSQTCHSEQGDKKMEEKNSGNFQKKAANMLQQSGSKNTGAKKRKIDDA
#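 RECQ1T1 50 nM; forked duplex (20 bp + 30-nt ss tails) 200 nM, ATP 2 mM final; pH 8.0, 2 mM MgCl2, 2.5 ug/ml poly(dI-dC); 15 min compound preincubation; discontinuous kinetic read over 2 h at RT.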
# GoLoco inh red – inhibitors of human Gai1-RGS12 GoLoco interaction (red fluorophore). P63096. Potency, µM (highest dose often 61.6 µM), hits mostly inhibitors. hit rate 0.44% among 230,000. Gai1:RGS12 GoLoco peptide FP, rhodamine, 10 min. AID 880; active = well fitted inhibition curve with a large enough effect, not every such curve was filed as active; inactive = no such curve, though single readings can be large or run the other way; note: nearly all actives have a fitted effect of over 30% in size
# BLM helicase inh – Bloom syndrome helicase (human) inhibition; recombinant BLM DNA unwinding, fluorescence dequenching; Potency, µM (top dose mostly 56.1 µM), usual class: inhibitors; AID 2528; hit rate 0.2% among 350,000; note: nearly all actives have a fitted effect of over 35% in size
# TRb SRC2 PPI – disrupts binding of human TR beta to SRC2; hit rate 0.065% among 280,000; Potency, µM (series often up to 106 µM), hits mostly inhibitors; TRbeta-SRC2 peptide binding, fluorescence polarization; receptor liganded with 1 µM T3; note: nearly all actives have a fitted effect of over 50% in size
#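 Fluorescence polarization of 20 nM Texas Red SRC2 peptide with 0.6 uM human TRb ligand-binding domain, in Tris buffer with 1uM T3 and 5% DMSO. Incubated 5 hr ambient; normalized to unbound and bound controls.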
# ERG-DNA inh – blocks human ERG Ets domain binding to DNA | P11308 | fluorescence polarization, His-ERG Ets domain / labelled DNA | Potency, µM (series often up to 76.9 µM), most hits filed as inhibitors | hit rate 0.028% among 370,000 | AID 624246; active = well fitted inhibition curve with a large enough effect in the polarisation, with a control signal flat; inconclusive = small, poorly fitted or top-dose-only effect, or effect the other way, or a change in a side signal; inactive = no such curve, though single readings can be large or run the other way; the % refers to the polarisation;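 note: polarization taken with two DNA probes labelled with fluorescein and Texas red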
#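 His-tagged ERG Ets domain (1 uM in the protein solution; 300mM KCl, 50mM Tris-HCl, 1mM EDTA, 1mM DTT, pH 7.5) received compound, then a probe mix of 5 nM fluorescein-DNA and 100nM Texas-615-DNA. Fluorescence polarization was read for both dyes.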
# TR SRC2 fluor cs – alters Texas Red total fluorescence, flagging assay interference | TRb/SRC2 Texas Red total fluorescence interference | Potency, µM (highest dose often 106 µM) | hit rate 0.29% among 280,000 | AID 1479; active = well fitted curve in either direction with a large enough effect; inconclusive = small, poorly fitted or top-dose-only effect
#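 Human TRb ligand-binding domain at 0.6 uM with 20 nM Texas Red SRC2 peptide in Tris buffer containing 1 uM T3 and 5% DMSO, incubated with compound 5 h at ambient temperature. Total fluorescence (555/632 nm) calculated as parallel + 2 × perpendicular.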
# A number is an active result; n = inactive; u = inconclusive; x = no result shown; ! = not active in a repeat; [ ] = remark or other dose. Hits are enriched below; roughly 0.71% of the tested compounds scored in any of these assays. Unless noted, calls come from the whole dose curve; as a rule, active = well fitted curve in the direction sought with a large enough effect; inconclusive = small, poorly fitted or top-dose-only effect, or another doubt; inactive = no such curve, though single readings can be large; an effect the other way counts as inactive or inconclusive.
SMILES,RECQ1 inh,GoLoco inh red,BLM helicase inh,TRb SRC2 PPI,ERG-DNA inh,TR SRC2 fluor cs
CC(=O)OC1C2CCC1C([N+]1(C)CCCCC1)CC2 (configuration not stated),n,14µM,n,n,n,n
COC(=O)Cn1c(SCCOc2ccccc2Cl)nc2ccccc21,x,x,n,n,n,n
COc1ccc(OC)c(-c2nnc3n2N=C(c2c(OC)cccc2OC)CS3)c1,n,x,n,n,x,n
CN(C)CCCNc1cc(O)c2c(c1O)C(=O)c1ccccc1C2=O,x,3.5µM,x,x,x,x
CC1=C(C#N)C(=O)N(C2CCS(=O)(=O)C2)C(=O)/C1=C\c1ccco1 (configuration not stated),3.2µM,n,7.1µM,n,x,n
CCOC(=O)c1ccc(NC(=O)CSc2nc(C)c(Cc3ccccc3)c(=O)[nH]2)cc1,x,x,n,n,n,u
Cc1c(C(=O)Nc2ccc(-c3nc4cc(Cl)ccc4o3)cc2)oc2ccccc12,x,x,n,n,n,112µM[quencher]
O=C(O)C(c1ccccc1)N1C(=O)/C(=C\c2ccc(O)c(O)c2)SC1=S (configuration not stated),x,x,n,x,n,x
COc1ccc(NC(=O)c2ccc3c(c2)CCN3S(=O)(=O)c2ccc(C)cc2)cc1Cl,x,x,n,n,n,n
O=C(CCS(=O)(=O)c1ccc(Br)s1)Nc1c(F)cccc1F,x,x,n,u,n,398µM[quencher]
Nc1c(C(=O)Nc2ccccc2Cl)nnn1Cc1cccc(Cl)c1,x,x,n,n,n,n
Cc1nc(COC(=O)c2ccc(CO)cc2)cs1,n,n,n,n,n,n
CCCS(=O)(=O)N1CC(=O)N(c2ccc(Cl)cc2)C(C)(C(=O)NC2CCCC2)C1 (configuration not stated),x,x,n,n,n,n
COc1cccc(OCc2nc3ccccc3n2CCOc2ccc(C)cc2)c1,x,x,n,n,n,n
Cc1cc2oc3ccc(NCCCn4ccnc4)cc3c(=O)c2cc1C,x,x,x,x,18µM,x
CCCCN(C)C(=O)CS(=O)(=O)Cc1nc(-c2cccc(OC)c2)oc1C,n,n,n,n,20µM,n
CCC(C)NC(=O)COC(=O)c1csc2c1CCCC2 (configuration not stated),n,n,n,u,n,0.0004µM[quencher]
CCN1C(=O)c2ccccc2Sc2ccc(NC(=O)Nc3cccc([N+](=O)[O-])c3C)cc21,x,x,n,n,n,0.0005µM[quencher]
Cc1ccc(NC(=O)CCS(=O)(=O)c2ccc(Br)s2)cc1,x,x,n,x,n,x
COc1ccc(COC(=O)C2=C(C)NC(=O)NC2c2ccc(O)c(OC)c2)cc1 (configuration not stated),n,n,n,n,x,n
COc1ccc(CNc2ncnc3ccc(-c4ccccc4C#N)cc23)c(OC)c1,n,n,n,x,x,x
O=c1c(O)cc(C2Oc3cc(O)cc(O)c3CC2O)cc2c(C3Oc4cc(O)cc(O)c4CC3O)cc(O)c(O)c12 (configuration not stated),3.2µM,n,28µM,n,x,28µM[quencher]
CCO/C(=C/c1sc2ccc(OC)cc2[n+]1CCCS(=O)(=O)[O-])CC,n,n,n,n,u,n
CCN1CCc2c(sc(-n3cccc3)c2C(C)NC(=O)Nc2ccccc2C)C1 (configuration not stated),x,x,n,n,n,n
C#CCOCCOCCOCCNc1nc(N2CCN(C(=O)[C@H](Cc3cc4ccccc4[nH]3)n3cc([C@@H](N)CC(C)C)nn3)CC2)nc(N2CCN(C(=O)[C@H](Cc3cc4ccccc4[nH]3)n3cc([C@@H](N)CC(C)C)nn3)CC2)n1,u,n,22µM,n,n,n
SMILES,RECQ1 inh,GoLoco inh red,BLM helicase inh,TRb SRC2 PPI,ERG-DNA inh,TR SRC2 fluor cs
Cc1ccccc1Nc1nc(NCc2ccco2)c2ccccc2n1,n,n,n,n,n,n
CC(=O)c1ccc(NC(=O)CSc2nnc(-c3ccco3)c(-c3ccco3)n2)cc1,n,n,7.9µM,n,n,n
O=c1cc(-c2ccc(O)cc2)oc2c(O)c(O)c(O)c(O)c12,13µM,n,10µM,n,n,n
COc1ccccc1OCCCn1c(C2CC(=O)N(c3ccc(F)cc3)C2)nc2ccccc21 (configuration not stated),x,x,n,n,n,n
C=CCN1C(=O)/C(=C2/C(=O)N(CC(=O)O)c3ccccc32)S/C1=N/c1nccs1,16µM,n,n,n,x,n
CCc1ccc(CNC(=O)c2nn(C)c3c2CS(=O)(=O)c2ccccc2-3)cc1,x,x,n,x,n,x
COC(=O)c1ccccc1NC(=O)c1nc(-c2ccc(Cl)cc2)n2c1CCCCC2,x,x,n,n,n,20µM[quencher]
COc1ccc2c(Cl)cc(NC(=S)Nc3ccccc3)nc2c1,x,n[14.2 µM],x,x,x,x
Cc1ccc(NC(=O)CSc2nc3nccnc3c(=O)n2CCc2c[nH]c3ccccc23)cc1,x,x,n,u,n,25µM[quencher]
Cc1cc(O)c(C=O)c(O)c1C(=O)O,n,n,n,n,x,n
CCOc1cc(/C=C2\SC(=S)N(C(C(=O)O)c3ccccc3)C2=O)ccc1O (configuration not stated),n,n,u,n,n,n
Cc1ccc2nc(-c3ccc(NC(=O)COc4ccc(Br)cc4Br)cc3)sc2c1,x,x,n,n,n,0.316µM[quencher]
NCCC[C@@H](CC(=O)N[C@@H]1CCNC[C@H]1C(=O)N[C@H](CC(=O)N[C@@H](CCC(=O)O)CC(=O)O)Cc1ccccc1)NC(=O)C[C@H](Cc1c[nH]c2ccccc12)NC(=O)[C@@H]1CCCC[C@H]1N,n,20µM,n,n,x,n
CCN1/C(=C/C=C/c2sc3ccccc3[n+]2CC)Sc2ccccc21,x,x,32µM,x,n,x
CN(C(=O)CSc1nc2ccc(NC(=O)CCc3ccccc3)cc2s1)c1ccccc1,x,x,n,n,n,n

# High-throughput results deposited in PubChem BioAssay by National Center for Advancing Translational Sciences (NCATS).
